Test results from paper PMC11006913.
Numbering of substitutions follows the chain as printed.

Key:
Assay in all cases: PBM; 200 nM protein, PBS
Details in all cases: dsDNA, one strand shown
HESX1 [1] = biological target: HESX1 (Homo sapiens, UniProt Q9UBX0 95-180, R165K)
HESX1 [2] = biological target: HESX1 (Homo sapiens, UniProt Q9UBX0 95-180)
HESX1 [3] = biological target: HESX1 (Homo sapiens, UniProt Q9UBX0 95-180, P111T)
HOXB4 [4] = biological target: HOXB4 (Homo sapiens, UniProt P17483 148-234)
CRX [5] = biological target: CRX (Homo sapiens, UniProt O43186 26-111)
HOXA4 [6] = biological target: HOXA4 (Homo sapiens, UniProt Q00056 201-287, W262R)
ALX4 [7] = biological target: ALX4 (Homo sapiens, UniProt Q9H161 200-286)
ALX4 [8] = biological target: ALX4 (Homo sapiens, UniProt Q9H161 200-286, Q225E)
HOXA4 [9] = biological target: HOXA4 (Homo sapiens, UniProt Q00056 201-287, R217L)
HOXB4 [10] = biological target: HOXB4 (Homo sapiens, UniProt P17483 148-234, V174I)
CRX [11] = biological target: CRX (Homo sapiens, UniProt O43186 26-111, E42D)
HOXA4 [12] = biological target: HOXA4 (Homo sapiens, UniProt Q00056 201-287)
CRX [13] = biological target: CRX (Homo sapiens, UniProt O43186 26-111, R41L)
HOXA4 [14] = biological target: HOXA4 (Homo sapiens, UniProt Q00056 201-287, W262F)
HESX1 [15] = biological target: HESX1 (Homo sapiens, UniProt Q9UBX0 95-180, R109Q)
HESX1 [16] = biological target: HESX1 (Homo sapiens, UniProt Q9UBX0 95-180, F115L)
VENTX [17] = biological target: T1, VENTX (Homo sapiens, UniProt O95231 78-163, R121Q)
T1 sequence: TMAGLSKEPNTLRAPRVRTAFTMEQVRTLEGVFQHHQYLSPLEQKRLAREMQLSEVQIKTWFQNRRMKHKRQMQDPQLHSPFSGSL

HOXB9 [18] = biological target: HOXB9 (Homo sapiens, UniProt P17482 171-250, T197M)
VENTX [19] = biological target: T2, VENTX (Homo sapiens, UniProt O95231 78-163)
T2 sequence: T1 sequence with Q44R

HOXA7 [20] = biological target: HOXA7 (Homo sapiens, UniProt P31268 116-202)
PAX4 [21] = biological target: T3, PAX4 (Homo sapiens, UniProt O43316 9-242, R200K)
T3 sequence: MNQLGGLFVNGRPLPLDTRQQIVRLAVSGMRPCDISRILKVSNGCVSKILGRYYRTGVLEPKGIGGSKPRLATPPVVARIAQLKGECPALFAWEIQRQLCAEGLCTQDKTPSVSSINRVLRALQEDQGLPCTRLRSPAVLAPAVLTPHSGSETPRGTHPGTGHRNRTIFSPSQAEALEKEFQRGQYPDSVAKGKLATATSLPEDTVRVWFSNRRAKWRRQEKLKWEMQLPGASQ

VENTX [22] = biological target: T4, VENTX (Homo sapiens, UniProt O95231 78-163, Y115F)
T4 sequence: T1 sequence with Y38F, Q44R

PAX4 [23] = biological target: T5, PAX4 (Homo sapiens, UniProt O43316 9-242)
T5 sequence: T3 sequence with K192R

HOXB9 [24] = biological target: HOXB9 (Homo sapiens, UniProt P17482 171-250)
PAX4 [25] = biological target: T6, PAX4 (Homo sapiens, UniProt O43316 9-242, R200Q)
T6 sequence: T3 sequence with K192Q

PAX4 [26] = biological target: T7, PAX4 (Homo sapiens, UniProt O43316 9-242, F177V)
T7 sequence: T3 sequence with F169V, K192R

PAX4 [27] = biological target: T8, PAX4 (Homo sapiens, UniProt O43316 9-242, F177Y)
T8 sequence: T3 sequence with F169Y, K192R

HOXB9 [28] = biological target: HOXB9 (Homo sapiens, UniProt P17482 171-250, R186Q)
PAX4 [29] = biological target: T9, PAX4 (Homo sapiens, UniProt O43316 9-242, R227W)
T9 sequence: T3 sequence with K192R, R219W

HOXA7 [30] = biological target: HOXA7 (Homo sapiens, UniProt P31268 116-202, W177C)
Chain of HOXA7 (Homo sapiens, UniProt P31268 116-202, W177C) (P31268 116-202 W177C): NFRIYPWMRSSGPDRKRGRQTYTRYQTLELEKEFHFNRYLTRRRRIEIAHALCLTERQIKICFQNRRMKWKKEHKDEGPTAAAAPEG

Chain of HOXB4 (Homo sapiens, UniProt P17483 148-234, V174I) (P17483 148-234 V174I): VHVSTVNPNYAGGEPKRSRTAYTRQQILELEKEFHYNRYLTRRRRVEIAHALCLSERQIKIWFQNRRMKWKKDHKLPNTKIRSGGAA
Chain of HESX1 (Homo sapiens, UniProt Q9UBX0 95-180) (Q9UBX0 95-180): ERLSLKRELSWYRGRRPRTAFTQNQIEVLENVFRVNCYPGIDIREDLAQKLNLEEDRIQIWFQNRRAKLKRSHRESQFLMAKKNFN
Chain of HOXB4 (Homo sapiens, UniProt P17483 148-234) (P17483 148-234): as the sequence (P17483 148-234 V174I) above, with I27V counted along it
Chain of HESX1 (Homo sapiens, UniProt Q9UBX0 95-180, R165K) (Q9UBX0 95-180 R165K): as the sequence (Q9UBX0 95-180) above, with R71K counted along it
Chain of ALX4 (Homo sapiens, UniProt Q9H161 200-286, Q225E) (Q9H161 200-286 Q225E): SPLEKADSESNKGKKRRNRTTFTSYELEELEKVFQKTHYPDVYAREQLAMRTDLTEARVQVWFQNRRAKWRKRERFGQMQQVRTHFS
Chain of CRX (Homo sapiens, UniProt O43186 26-111, R41L) (O43186 26-111 R41L): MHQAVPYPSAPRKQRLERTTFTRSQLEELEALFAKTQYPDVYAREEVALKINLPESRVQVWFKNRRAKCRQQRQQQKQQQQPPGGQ
Chain of HOXA7 (Homo sapiens, UniProt P31268 116-202) (P31268 116-202): as the sequence (P31268 116-202 W177C) above, with C62W counted along it
Chain of HESX1 (Homo sapiens, UniProt Q9UBX0 95-180, P111T) (Q9UBX0 95-180 P111T): as the sequence (Q9UBX0 95-180) above, with P17T counted along it
Chain of HOXA4 (Homo sapiens, UniProt Q00056 201-287, R217L) (Q00056 201-287 R217L): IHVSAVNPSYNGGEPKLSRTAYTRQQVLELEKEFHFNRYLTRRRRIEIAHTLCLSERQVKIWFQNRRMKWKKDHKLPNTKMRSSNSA
Chain of HOXA4 (Homo sapiens, UniProt Q00056 201-287, W262R) (Q00056 201-287 W262R): as the sequence (Q00056 201-287 R217L) above, with L17R, W62R counted along it
Chain of ALX4 (Homo sapiens, UniProt Q9H161 200-286) (Q9H161 200-286): as the sequence (Q9H161 200-286 Q225E) above, with E26Q counted along it
Chain of HOXB9 (Homo sapiens, UniProt P17482 171-250, R186Q) (P17482 171-250 R186Q): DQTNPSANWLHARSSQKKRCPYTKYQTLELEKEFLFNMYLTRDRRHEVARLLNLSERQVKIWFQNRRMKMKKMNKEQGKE
Chain of HESX1 (Homo sapiens, UniProt Q9UBX0 95-180, R109Q) (Q9UBX0 95-180 R109Q): as the sequence (Q9UBX0 95-180) above, with R15Q counted along it
Chain of HOXB9 (Homo sapiens, UniProt P17482 171-250, T197M) (P17482 171-250 T197M): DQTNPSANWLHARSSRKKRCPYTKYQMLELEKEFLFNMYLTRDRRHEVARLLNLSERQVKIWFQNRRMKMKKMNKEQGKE
Chain of CRX (Homo sapiens, UniProt O43186 26-111, E42D) (O43186 26-111 E42D): as the sequence (O43186 26-111 R41L) above, with L16R, E17D counted along it
Chain of HESX1 (Homo sapiens, UniProt Q9UBX0 95-180, F115L) (Q9UBX0 95-180 F115L): as the sequence (Q9UBX0 95-180) above, with F21L counted along it
Chain of HOXA4 (Homo sapiens, UniProt Q00056 201-287) (Q00056 201-287): as the sequence (Q00056 201-287 R217L) above, with L17R counted along it
Chain of CRX (Homo sapiens, UniProt O43186 26-111) (O43186 26-111): as the sequence (O43186 26-111 R41L) above, with L16R counted along it
Chain of HOXA4 (Homo sapiens, UniProt Q00056 201-287, W262F) (Q00056 201-287 W262F): as the sequence (Q00056 201-287 R217L) above, with L17R, W62F counted along it
Chain of HOXB9 (Homo sapiens, UniProt P17482 171-250) (P17482 171-250): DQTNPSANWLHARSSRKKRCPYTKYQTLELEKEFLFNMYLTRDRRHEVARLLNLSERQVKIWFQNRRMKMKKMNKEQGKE

Q: Which results are given for AACCTATT?
A: binding signal (HESX1 [1]): 8.08 upbm affinity estimate (log intensity, higher = more binding, comparable within an allelic series); binding signal (HESX1 [2]): 8.17 upbm affinity estimate (log intensity, higher = more binding, comparable within an allelic series); binding signal (HESX1 [3]): 7.48 upbm affinity estimate (log intensity, higher = more binding, comparable within an allelic series)

Q: What does the source list for CAGGACCC?
A: binding signal (HOXB4 [4]): 7.14 upbm affinity estimate (log intensity, higher = more binding, comparable within an allelic series); binding signal (CRX [5]): 8.22 upbm affinity estimate (log intensity, higher = more binding, comparable within an allelic series); binding signal (HOXA4 [6]): 9.96 upbm affinity estimate (log intensity, higher = more binding, comparable within an allelic series); binding signal (ALX4 [7]): 7.85 upbm affinity estimate (log intensity, higher = more binding, comparable within an allelic series); binding signal (ALX4 [8]): 8.07 upbm affinity estimate (log intensity, higher = more binding, comparable within an allelic series); binding signal (HOXA4 [9]): 9.81 upbm affinity estimate (log intensity, higher = more binding, comparable within an allelic series); binding signal (HOXB4 [10]): 7.15 upbm affinity estimate (log intensity, higher = more binding, comparable within an allelic series); binding signal (CRX [11]): 8.19 upbm affinity estimate (log intensity, higher = more binding, comparable within an allelic series); binding signal (HOXA4 [12]): 9.67 upbm affinity estimate (log intensity, higher = more binding, comparable within an allelic series); binding signal (CRX [13]): 8.24 upbm affinity estimate (log intensity, higher = more binding, comparable within an allelic series); binding signal (HOXA4 [14]): 9.89 upbm affinity estimate (log intensity, higher = more binding, comparable within an allelic series)

Q: CAAATGGG was tested. Which binding signal (HESX1 [1]) did it give?
A: 7.28 upbm affinity estimate (log intensity, higher = more binding, comparable within an allelic series)

Q: What about the binding signal (HESX1 [2]) of the same sequence?
A: 7.38 upbm affinity estimate (log intensity, higher = more binding, comparable within an allelic series)

Q: What about the binding signal (HESX1 [15]) of the same sequence?
A: 6.88 upbm affinity estimate (log intensity, higher = more binding, comparable within an allelic series)

Q: And the binding signal (HESX1 [16])?
A: 6.73 upbm affinity estimate (log intensity, higher = more binding, comparable within an allelic series)

Q: What does the source list for GACCAGGC?
A: binding signal (HOXB4 [4]): 7.9 upbm affinity estimate (log intensity, higher = more binding, comparable within an allelic series); binding signal (VENTX [17]): 8.15 upbm affinity estimate (log intensity, higher = more binding, comparable within an allelic series); binding signal (HOXB9 [18]): 8.29 upbm affinity estimate (log intensity, higher = more binding, comparable within an allelic series); binding signal (VENTX [19]): 8.13 upbm affinity estimate (log intensity, higher = more binding, comparable within an allelic series); binding signal (HOXA7 [20]): 8.38 upbm affinity estimate (log intensity, higher = more binding, comparable within an allelic series); binding signal (PAX4 [21]): 9.22 upbm affinity estimate (log intensity, higher = more binding, comparable within an allelic series); binding signal (VENTX [22]): 8.13 upbm affinity estimate (log intensity, higher = more binding, comparable within an allelic series); binding signal (PAX4 [23]): 9.45 upbm affinity estimate (log intensity, higher = more binding, comparable within an allelic series); binding signal (HOXB9 [24]): 8.23 upbm affinity estimate (log intensity, higher = more binding, comparable within an allelic series); binding signal (HOXB4 [10]): 7.99 upbm affinity estimate (log intensity, higher = more binding, comparable within an allelic series); binding signal (PAX4 [25]): 9.45 upbm affinity estimate (log intensity, higher = more binding, comparable within an allelic series); binding signal (PAX4 [26]): 9.26 upbm affinity estimate (log intensity, higher = more binding, comparable within an allelic series); binding signal (PAX4 [27]): 9.29 upbm affinity estimate (log intensity, higher = more binding, comparable within an allelic series); binding signal (HOXB9 [28]): 8.26 upbm affinity estimate (log intensity, higher = more binding, comparable within an allelic series); binding signal (PAX4 [29]): 9.37 upbm affinity estimate (log intensity, higher = more binding, comparable within an allelic series); binding signal (HOXA7 [30]): 8.39 upbm affinity estimate (log intensity, higher = more binding, comparable within an allelic series)
